Assay outcomes (PubChem BioAssay)
RAM inhibit = yeast RAM network inhibition; S. cerevisiae dse1pr::URA3 reporter, 5-FOA growth OD615, 2 d; analog-sensitive cbk1-as2 kinase mutant strain; inhibition, % at 50 µM; 190,000 tested, 1.8% active; AID 868;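 active = inhibition above a set limit, 3 SD over mean compound inhibition, cut at about 8.4% in these data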;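 also: 0% = DMSO-only wells with no growth and 100% = 10 µM 1-NA-PP1 full growth; inhibition rescues growth on 5-FOA so higher OD means more RAM inhibition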
SKN-1 block = blocks SKN-1 activity in C. elegans; C. elegans VP596 Pgst-4::GFP/RFP ratio, acrylamide-induced, 24 h; inhibition, % at 21.8 µM; 360,000 tested, 0.49% active; AID 624304;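 active = interference check ratio from 0.5 to 1.5 plus GFP to RFP signal ratio inhibition reaching or exceeding a fixed threshold, cut at about 30% in these data, passing the limit was not always enough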
PG9 Ab binder = binds the HIV-1 gp120 antibody PG9; TR-FRET gp120-PG9 antibody binding; inhibition, % at 6.7 µM; 360,000 tested, 0.43% active; in the data active = inhibition above about 8.5%
PGE2 EP2 inh = inhibitors of human EP2 prostaglandin E2 receptor; P43116; C6 glioma cells expressing human EP2, cAMP TR-FRET; cells stimulated with saturating PGE2; inhibition, % at 25 µM; 260,000 tested, 0.52% active; AID 1422;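 active = percent inhibition above 40 after rounding to a whole number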;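 also: rat C6 glioma host cells with rolipram phosphodiesterase inhibitor present; the protocol text gives 20 µM as final concentration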
NR1D1 modulator = Rev-erb alpha (human) modulation | P20393 | Rev-erbα–FITC-DNA binding, fluorescence polarization, 90 min | activity, % at 10 µM | 370,000 tested, 0.79% active | AID 1259318;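 active = activity above about 14%, limit read from the data; passing the limit was not always enough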;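 also: 0% = DMSO wells with 35 nM protein and 100% = DMSO wells with 750 nM protein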
Target sequence (P20393 whole entry, looked up): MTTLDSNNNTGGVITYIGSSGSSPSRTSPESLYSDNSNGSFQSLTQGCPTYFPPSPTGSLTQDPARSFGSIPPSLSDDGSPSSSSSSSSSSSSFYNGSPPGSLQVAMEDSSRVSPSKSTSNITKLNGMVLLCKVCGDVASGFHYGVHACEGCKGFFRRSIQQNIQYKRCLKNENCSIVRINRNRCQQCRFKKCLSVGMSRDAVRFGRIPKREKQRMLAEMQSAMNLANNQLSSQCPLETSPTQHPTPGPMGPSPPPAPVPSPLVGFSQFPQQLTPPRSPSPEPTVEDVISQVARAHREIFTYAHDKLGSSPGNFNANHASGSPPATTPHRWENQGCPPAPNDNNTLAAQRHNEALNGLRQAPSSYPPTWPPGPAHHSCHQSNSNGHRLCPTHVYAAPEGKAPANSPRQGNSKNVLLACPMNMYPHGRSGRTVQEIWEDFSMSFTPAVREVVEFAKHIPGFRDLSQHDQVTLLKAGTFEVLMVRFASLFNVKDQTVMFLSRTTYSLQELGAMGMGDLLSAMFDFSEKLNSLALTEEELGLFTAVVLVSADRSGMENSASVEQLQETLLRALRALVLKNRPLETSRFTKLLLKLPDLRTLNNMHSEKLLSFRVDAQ
EP2 mod = modulators of human EP2 prostaglandin E2 receptor; P43116; EP2-expressing cells, cAMP HTRF FRET, PGE2 co-stimulation; induction, % at 25 µM; 260,000 tested, 0.83% active;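 active = compounds whose cAMP rise, as percent of the full-agonist control response, exceeds 60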;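 also: rat C6 glioma line stably carrying human EP2 under a CMV promoter; the protocol text gives 20 µM as final concentration; 100% = response of wells given 1 µM PGE2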
The depositor's hits bear a star; / = no result given; ! = not confirmed by another sample. Rows were chosen to be rich in hits. Some 2.9% of all compounds tested hit in one or more screens of this group.

SMILES | RAM inhibit | SKN-1 block | PG9 Ab binder | PGE2 EP2 inh | NR1D1 modulator | EP2 mod
COc1cccc(CNC(=O)c2cccnc2Sc2ccccc2)c1 | / | 18 | -2 | / | 1 | /
Cn1ncc2c1CCc1sc(NC(=O)c3c(F)cccc3F)nc1-2 | / | / | / | 4 | / | -40
CCOC(=O)c1cnc(SCC(=O)OC2CCCCC2)nc1N | / | / | / | 5 | / | -19
COC(=O)C1=C(C)NC(=O)CC1c1cccc(Cl)c1Cl (configuration not stated) | 2 | 0 | -1 | 6 | -2 | 38
CCN1C(=O)/C(=C\C=C\c2ccccc2[N+](=O)[O-])SC1=S | 8.6* | -7 | 1 | 3 | 9 | 13
CCn1c(CNC(=O)c2ccccc2C)n[nH]c1=S | / | / | / | 10 | / | -4
CC(=O)Cn1ncc(Br)c(Br)c1=O | 9.9* | -13 | 0 | 12 | -6 | 19
COc1ccc(Nc2nnc(SCC(=O)/C=C3/N(C)c4ccccc4C3(C)C)s2)cc1 | 7 | 37* | -1 | 10 | -1 | -36
CCOC(=O)c1sc2ccc(S(=O)(=O)N3CCCCC3)cc2c1N | 1 | 0 | -1 | 2 | 4 | -36
Cc1ccc(NC(=O)c2c(C(F)(F)F)nn(C)c2SCc2ccc(Cl)cc2)cc1C | 11* | 3 | -2 | 4 | 4 | 16
COc1ccc(OC)c(NC(=O)c2cc3c(Cl)nc4ccccc4c3s2)c1 | 9.9* | 8 | -1 | 4 | 5 | 6
COc1ccc(-n2nnnc2SCC(=O)Nc2cc(Cl)ccc2Cl)cc1 | / | / | / | 8 | / | -11
CCC(CN1CCCCC1)NC(=O)Cc1sc(C)nc1-c1ccc(F)cc1 (configuration not stated) | / | / | / | 4 | / | -3
CCCOC(=O)c1ccccc1NC(=O)c1c(O)c2ccccc2n(C)c1=O | / | / | / | 8 | / | 37
CCOc1ccc2nc(NCCNS(=O)(=O)c3ccc(C)cc3)c(C#N)cc2c1 | / | / | / | 7 | / | -20
CN(C)Cc1ccc(C(C)(C)C)cc1-c1cc(C(C)(C)C)ccc1CN(C)C | / | / | / | 51* | / | 9
CC1CC(C)CN(C(=O)Cn2c(SCC(=O)NCc3ccco3)nc3ccccc32)C1 (configuration not stated) | / | / | / | 16 | / | 3
C[C@@H]1C=C[C@](Cc2ccccc2)(C(=O)NCC2CC2)N1C(=O)c1ccccc1 | -1 | 35* | 1 | 7 | 0 | 25
CCOC(=O)c1sc2ccccc2c1OC(=O)c1ccc(C)cc1 | 8.7* | 6 | / | 6 | / | 39
O=C(C1=C(O)C(=O)N(CCN2CCOCC2)C1c1cccc([N+](=O)[O-])c1)c1cc2ccccc2o1 (configuration not stated) | / | 12 | -1 | / | -7 | /
O=c1cc(-c2ccccc2)nc(SCc2ccccc2F)[nH]1 | 9.3* | -11 | -3 | 7 | 3 | 36
O=C(O)C1=C[C@H](c2ccc3c(c2)OCO3)C[C@H](OCc2ccc(CO)cc2)O1 | / | 11 | 0 | 12 | 5 | /
COc1ccc(-n2nc(C(=O)NCC(=O)Nc3cc(OC)ccc3OC)c3ccccc3c2=O)cc1 | / | -15 | 0 | / | 4 | /
O=C(Nc1cccc(Cl)c1)c1cc(S(=O)(=O)NCCc2ccc(Cl)cc2)ccc1F | 10* | 3 | -1 | 4 | 5 | -5
CCCCCCCCC(=O)NNC(=O)c1c(O)c2ccccc2n(CCC)c1=O | 8.8* | 4 | -1 | 4 | -3 | 9
SMILES | RAM inhibit | SKN-1 block | PG9 Ab binder | PGE2 EP2 inh | NR1D1 modulator | EP2 mod
c1ccc([C@H](c2cccc3c2ccc2ccccc23)[C@H](c2ccccc2)c2cccc3c2ccc2ccccc23)cc1 | / | / | / | 41* | / | 8
CCN1C(=O)/C(=C\N2CCCCCC2)SC1=S | 1 | 3 | 1 | 3 | 4 | -5
COc1cccc(/C=C/C(=O)OCC(=O)Nc2ccc(S(=O)(=O)N3CCCC3)cc2)c1 | 9.8* | 14 | -1 | 5 | -7 | -17
O=C(N=C1N=C2C=CC(Br)=CN2Cc2ccccc21)c1ccc([N+](=O)[O-])cc1[N+](=O)[O-] | / | 60* | -1 | 9 | -2 | -28
O=C(CSc1nnc(SCc2ccccc2)s1)N/N=C/c1c(Cl)cccc1Cl | 10* | -9 | 0 | 17 | -1 | 55
COc1ccc(OC)c(NC(=O)CSc2nc(-c3ccccc3)cc(C(F)(F)F)n2)c1 | / | / | / | 17 | / | -38
COc1cccc2cc(C(=O)Nc3ccc(S(=O)(=O)N4CCC(C)CC4)cc3)c(=O)oc12 | / | / | / | 10 | / | -10
Cc1ccc(CNc2c(-c3cn(C)nc3C)nc3cnccn23)cc1 | / | / | / | / | / | -14
CCC(C)(C)n1nnnc1C(c1cc2cc3c(cc2[nH]c1=O)OCO3)N1CCOCC1 (configuration not stated) | / | / | / | 9 | / | -10
Cc1cc2cc(C(c3nnnn3C3CCCCC3)N3CCc4ccccc43)c(=O)[nH]c2cc1C (configuration not stated) | / | / | / | 13 | / | 76*
COC(=O)C1=C(C)NC(=O)/C1=C\N(C)C | 0 | 39* | -3 | 3 | 4 | 5
Cn1c(Cc2c[nH]c3ccccc23)n[nH]c1=S | 1 | 44* | -1 | 6 | -5 | 17
COc1ccc(-n2cc(-c3ccc(Br)cc3)[nH]c2=S)cc1 | 9.6* | 7 | 7 | 5 | -1 | -43
CCOC(=O)C(=CNc1ccccc1C)C(=O)OCC | 0 | 16 | 3 | 8 | -7 | 14
CCCn1nc2cc(C(=O)NCc3ccc(OC(F)(F)F)cc3)ccc2c1OCC | 4 | 62* | -1 | 14 | 2 | 4
CN(C(=O)COc1ccccc1C(=O)NCCOc1ccccc1)c1ccccc1 | -1 | 3 | 0 | 90* | -2 | -67
COc1cc2cc(CN(Cc3cccs3)C(=S)Nc3cccc(C)c3)c(=O)[nH]c2cc1OC | 8.9* | / | / | 7 | / | 21
CCN(CC(=O)NC(c1ccccc1)c1ccccc1)Cc1nc2ccccc2c(=O)[nH]1 | 0 | 6 | 0 | 11 | 3 | 20
CC(C)COc1ccc(CSCCNC(=S)Nc2ccccc2)cc1 | 9.0* | 8 | 0 | 9 | 3 | -17
Cc1nn(C)c(C)c1NC(=O)CN1CCC(O)(c2ccc(F)cc2)CC1 | / | / | / | / | / | -20
Cc1ccc2nc3c(cc2c1)CN(Cc1ccco1)C(=O)CO3 | / | / | / | 1 | / | -24
COC(=O)c1cc2ccccn2c2c(C(=O)OC)c(C(=O)OC)cc1-2 | 4 | 11 | -19 | 41* | 2 | -35
O=C(N/N=C\c1ccncc1)c1ccc(Br)s1 | / | 41* | -1 | / | 0 | /
C=CCn1c(N2CCC(C(=O)NC(C)c3cc(OC)ccc3OC)CC2)nc2ccccc21 (configuration not stated) | / | / | / | 11 | / | -53
Cc1ccc(CN(Cc2ccco2)S(=O)(=O)c2ccc(S(=O)(=O)NCC3CCCO3)cc2)cc1 (configuration not stated) | 9.3* | 4 | 2 | 2 | 1 | 27
